# Source: PubChem (National Center for Advancing Translational Sciences (NCATS))
# Hits are enriched below; roughly 7.5% of the tested compounds scored in any of these assays.
# FLuc counter – qHTS profiling assay for firefly luciferase inhibitor/activator using purifed enzyme and Km concentrations of substrates (counterscreen for miR-21 project); actives 6.9% (n = 360,000); Luciferin 4-monooxygenase (Photinus pyralis), P08659; purified FLuc, Km substrates, luminescence inhibition; Potency, µM (titrated, usually from 57.5 µM), without a hit: at the highest dose activity change, negative = inhibition, most hits filed as inhibitors;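 note: plate controls were vehicle for no effect and reference inhibitor for full effect; nearly all actives have a fitted effect of over 55% in size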
# Target sequence (P08659 whole entry, looked up): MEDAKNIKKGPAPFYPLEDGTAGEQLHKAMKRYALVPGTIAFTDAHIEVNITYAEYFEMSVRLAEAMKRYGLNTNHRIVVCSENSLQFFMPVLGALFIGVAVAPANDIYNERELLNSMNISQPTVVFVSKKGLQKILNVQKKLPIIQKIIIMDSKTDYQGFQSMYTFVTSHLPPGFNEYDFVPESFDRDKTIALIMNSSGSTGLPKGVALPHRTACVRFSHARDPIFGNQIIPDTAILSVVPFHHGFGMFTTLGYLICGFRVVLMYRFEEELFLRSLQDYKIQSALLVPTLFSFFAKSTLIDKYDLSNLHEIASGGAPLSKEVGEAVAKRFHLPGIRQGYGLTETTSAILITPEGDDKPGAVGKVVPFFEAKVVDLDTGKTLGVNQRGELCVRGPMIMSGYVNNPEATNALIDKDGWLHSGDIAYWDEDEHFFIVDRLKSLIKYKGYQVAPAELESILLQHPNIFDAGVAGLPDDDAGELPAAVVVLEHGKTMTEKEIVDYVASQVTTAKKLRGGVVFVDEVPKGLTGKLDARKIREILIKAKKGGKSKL
#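 Biochemical qHTS of compounds, final roughly 60 µM downward over six points, against 10 nM purified firefly luciferase using Km concentrations of substrates (10 uM D-luciferin, 10 uM ATP) in Tris acetate pH 7.5 buffer; luminescence output.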
# SMN2 splice enh – qHTS Assay for Enhancers of SMN2 Splice Variant Expression; HEK293 SMN2-luciferase splicing reporter, luminescence, 30-36 h; Potency, µM (titrated, usually from 46.1 µM), for the others: at the top dose activity change, positive = activation, actives largely listed as activators; actives 2.8% (n = 210,000); AID 1458, 2008; note: % of control where 0% means no effect; nearly all actives have a fitted effect of over 55% in size
#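 qHTS luciferase splicing reporter: luminescence rises when SMN2 exon 7 is included in transfected HEK293 cells. Compound exposure lasted 30-36 h at 37C, with 4.5 mM final sodium butyrate as control, followed by a ONE-Glo read.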
# NPC1 promoter act – qHTS Assay for NPC1 Promoter Activators. Huh7 NPC1 promoter luciferase reporter, 24 h. Potency, µM (highest dose often 9.22 µM), for the others: top-dose activation, most hits filed as activators. actives 2.4% (n = 320,000). AID 485313, 2010; note: % of control where 0% means no effect; nearly all actives have a fitted effect of over 60% in size
#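 Readout is luciferase luminescence, reflecting NPC1 promoter activation in stably transfected Huh7 cells after 24 h compound exposure at 37 °C in reduced-serum medium with 10% FBS.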
# Luc counter – Counterscreen for Luciferase (Kinase-Glo TM) Inhibition; actives 0.28% (n = 200,000); Potency, µM (top dose mostly 38.3 µM), inactives show at the top dose activity change, negative = inhibition, actives largely listed as inhibitors; Kinase-Glo luciferase, ATP luminescence, 8 min; note: % is set by controls: 0 for no effect and ±100 for the full control effect; nearly all actives have a fitted effect of over 60% in size
#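 Light output from Kinase-Glo luciferase with luciferin and 10 uM ATP in 50 mM imidazole pH 7.2, KCl, MgCl2, Tween 20, BSA; compound pin-delivered, 8-min ambient incubation, then luminescence read.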
# Rab9 promoter act – qHTS Assay for Rab9 Promoter Activators; Huh7 Rab9 promoter-luciferase reporter, luminescence, 24 h; Potency, µM (top dose mostly 9.22 µM), without a hit: top-dose activation, negative = inhibition, hits mostly activators; actives 2.8% (n = 320,000); note: % of control where 0% means no effect; nearly all actives have a fitted effect of over 60% in size
#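 Quantitative HTS format; Huh7 Rab9-luciferase reporter cells (1500/well) receive compound 2 h post-plating, incubate 24 h at 37 °C, then get luciferase reagent for 10 min before luminescence reading.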
# ELG1 genotox – qHTS screen for small molecules that induce genotoxicity in human embryonic kidney (HEK293T) cells expressing luciferase-tagged ELG1. actives 1.3% (n = 330,000). Potency, µM (top dose mostly 46 µM), for the others: at the top dose activity change, positive = activation, usual class: activators. HEK293T ELG1-luciferase reporter, luminescence, 16 h; note: % of control where 0% means no effect; nearly all actives have a fitted effect of over 60% in size
#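 Screening used a luciferase reporter fused to human ELG1 in HEK293T cells. Luminescence was read on a CCD plate imager after 16 hr exposure and 30 min ONE-Glo incubation.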
# The depositor's hits bear a star; ? = inconclusive; · = no result given; ! = a repeat was not active; [ ] = remark or other dose. Calls come from the whole dose curve; as a rule, active = well fitted curve in the direction sought with a large enough effect; inconclusive = small, poorly fitted or top-dose-only effect, or another doubt; inactive = no such curve, though single readings can be large; an effect the other way counts as inactive or inconclusive. Potency is the fitted concentration of half-maximal effect.
SMILES,FLuc counter,SMN2 splice enh,NPC1 promoter act,Luc counter,Rab9 promoter act,ELG1 genotox
CSc1nc2cc3c(cc2n1C(=O)c1ccc(C)cc1)OCCO3,?,7.1%,3.3%,-0.6%,15.6%,8.2%
COc1ccc(C(=O)CC(=O)c2ccccc2O)cc1,12µM*,·,?,·,25.4%,?
O=C(Nc1ccc(Cl)cc1F)C1CC(=O)N(Cc2ccco2)C1 (stereo unspecified),4.9%,·,-0.6%,·,0.0%,-2.1%
COc1cccc(C(=O)Nc2cc3c(cc2C(C)=O)OCCO3)c1,5.36µM*,29.4%,0.1%,0.9%,-0.1%,3.7%
Cc1ccc(-c2csc(NC(=O)c3ccccc3F)c2C(=O)O)cc1,21.3µM*,·,?,·,4.2%[1.84 µM],-4.0%
COC(=O)c1ccc(OCC2c3cc(OC)c(OC)cc3CCN2C(=O)Cc2ccc(OC)c(OC)c2)cc1 (stereo unspecified),-4.7%,·,·,·,·,·
COC(=O)c1ccc(NC(=O)c2cccc(NC(=O)c3ccco3)c2)cc1,-13.7%,·,-8.8%,·,8.2%,0.5%
CCOC(=O)C(C)Sc1ncc(-c2ccccc2)cn1 (stereo unspecified),21.3µM*,3.4%,5.1%,-3.5%,23.0%,8.2%
CCN1CCN(Cc2c(O)ccc3c2O/C(=C\c2ccc(C)cc2)C3=O)CC1,?,-0.5%,-12.3%,-1.8%,-2.3%,-1.6%
O=C(Nc1ccc(Cl)cc1)Nc1ccc2c(c1)N1CCN=C1S2,8.49µM*,-24.9%,10.4%,-7.1%,10.6%,-5.8%
Cc1ccc(S(=O)(=O)N2CCCC2CNC(=O)C(=O)NC2CCCC2)cc1 (stereo unspecified),0.4%,·,1.2%,·,4.5%,0.7%
C/C(=N\NC(=O)c1cccc2ccccc12)c1ccccn1,?,·,9.1%,·,-29.8%,?
Nc1cc(Cl)nc(N/N=C/c2ccccc2[N+](=O)[O-])n1,23.9µM*,?,?,-12.4%,?,24.5%
CCOC(=O)Cc1csc(NC(=O)COc2ccc3ccccc3c2)n1,13.5µM*,-6.9%,1.4%,-2.0%,-6.2%,-0.4%
CC(C)[C@H](NC(=O)OC(C)(C)C)C(=O)N1CCC(C(=O)N[C@@H](C)C(=O)Nc2ccc(F)cc2)CC1,0.6%,·,-3.0%,·,-0.4%,-3.6%
CC(C)c1ccc(OCC(=O)Nc2ccncc2)cc1,5.36µM*,·,4.1%,·,-0.5%,3.1%
CC1=NN(c2ccccc2)C(=O)/C1=C/C=C/C=C/N(C)C,?,-50.2%,0.0%,?,-3.3%,-1.4%
COc1ccc(-n2cc(CN3CCCC3)c(-c3cccc(F)c3)n2)cc1,?,·,-3.2%,0.7%,-6.0%,-1.4%
Cc1ccc(F)c(NC(=O)/C(C#N)=C(\O)c2ccc(C(C)(C)C)cc2)c1,12µM*,?,7.6%,0.7%,5.0%,5.8%
CC(C)N(C(C)C)S(=O)(=O)c1ccc(N2CCc3ccccc3C2)nc1,13.5µM*,·,?,·,3.98µM*,?
O=c1[nH]ncc(N/N=C\c2ccc(O)cc2O)c1Cl,?,22.6%,-0.2%,-8.4%,-1.2%,?
O=C(c1ccc(-c2ccc([N+](=O)[O-])cc2)o1)N1CCCCCCC1,10.7µM*,·,?,·,?,10.8%
Cc1cccc(/C=C2\Sc3ccc(C(=O)N4CCC(C(N)=O)CC4)cc3N(C)C2=O)c1,19µM*,·,-20.4%,·,-5.9%,-9.2%
CC(=O)Cc1nsc(NC(=O)c2ccc(-c3cc(C(F)(F)F)ccc3Cl)o2)n1,-17.8%,?,-14.5%,-3.4%,-15.9%,-11.6%
CCOc1ccc(C(=S)NC2CCCCC2)cc1OCC,?,·,1.1%,·,1.9%,-1.2%
SMILES,FLuc counter,SMN2 splice enh,NPC1 promoter act,Luc counter,Rab9 promoter act,ELG1 genotox
Cc1ccccc1C(=O)Nc1nnc(S(=O)(=O)N2CCCCCC2)s1,13.5µM*!,·,-6.6%,·,-0.3%,0.0%
CN(C)c1oc(-c2ccc(OCc3ccccc3)cc2)nc1C#N,?,?,17.3%,-1.1%,5.7%,16.4µM*
COc1ccc(/C=C2\CCOC2=O)cc1,-18.2%,-15.1%,10.5%,-2.8%,13.1%,1.1%
CC(=O)Cc1nsc(NC(=O)c2ccc(-c3cc(Cl)ccc3Cl)o2)n1,13.5µM*,-13.8%,-10.9%,0.3%,-1.0%,-6.2%
O=C(NCCc1ccccn1)c1cc(-c2ccccc2Cl)nc2ccccc12,4.6%,-49.4%,0.9%,3.7%,8.7%,-1.5%
O=C(N/N=C/c1ccc(Cl)cc1)c1cc(-c2cccnc2)nc2ccccc12,-6.7%,-25.8%,-32.1%,1.1%,-17.6%,6.0%
Clc1ccccc1-c1nc(-c2ccc(Br)o2)no1,1.2µM*,·,1.26µM*,·,0.708µM*,4.11µM*
c1ccc2c(c1)CC(N1CCN(c3cccc4c3OCCO4)CC1)C2,·,-26.9%,-11.4%[46.1 µM],-4.8%,-22.6%[46.1 µM],·
N#C/C(=C\c1ccc(N2CCOCC2)c([N+](=O)[O-])c1)c1nc2ccccc2[nH]1,15.1µM*,-7.1%,18.3%,1.3%,-0.8%,-1.4%
Clc1ccc(-c2ccc(C=Nc3ccc(N4CCOCC4)cc3)o2)cc1,4.78µM*,-32.9%,1.5%,-3.9%,1.0%,0.3%
CC(C)(C)C1CCc2c(sc(NC(=O)c3ccncc3)c2C(N)=O)C1 (stereo unspecified),2.69µM*,3.2%,18.3%,2.1%,17.4%,-7.0%
O=C(N=Nc1c(O)[nH]c2ccccc12)c1cc(-c2cccs2)[nH]n1,12µM*,·,?,·,16.7%,1.7%
CN(C)c1ccc(C(=S)NC2CCCCC2)cc1,4.78µM*,11.2µM*,3.16µM*,2.5%,2.82µM*,18.3µM*
Cc1ccc(S(=O)(=O)N2CCN(C(=O)COC(=O)C3CCC3)CC2)c(C)c1,3.2%,·,-3.3%,·,-7.2%,3.6%
CN1CCN(/N=C/c2ccc(Cl)c(Cl)c2)CC1,19µM*,12.6µM*,?,-0.6%,?,?
COc1ccc(OC)c(-c2ccc(C(=O)O)o2)c1,·,·,·,3.0%[39.9 µM],·,·
COc1ccc2c(c1)CCc1c(C(=O)N(C)c3ccccc3)noc1-2,13.5µM*,5.01µM*,?,-1.3%,?,?
CC(C)(C)c1ccc(-c2cc(-c3ccccc3O)[nH]n2)cc1,0.757µM*,·,0.316µM*,·,0.282µM*,0.58µM*
O=C(CCc1nnc(CCCc2ccccc2)o1)N1CCCCCC1,21.3µM*,·,?,-1.6%,?,?
CCOc1ccc2nc3sc(C(=O)N4CCN(C)CC4)c(N)c3cc2c1,10.7µM*,17.3%,-3.0%,-0.5%,25.3%,?
CC1Cn2cc(C(=O)Nc3cccc(C(F)(F)F)c3)c(=O)c3c(Cl)ccc(c32)O1 (stereo unspecified),2.7%,·,·,·,·,·
